AMA1 RON2 block: disrupts binding of P. falciparum AMA1 to RON2; 360,000 compounds, 0.2% hits; AlphaScreen AMA1-biotinylated RON2 peptide binding; Potency, µM (titrated, usually from 58.2 µM), inactives show top-dose activity change, negative = inhibition, most hits filed as inhibitors;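 further: 0% = vehicle wells and -100% = peptide control; nearly all actives have a fitted effect of over 45% in size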
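AMA1 (3D7) with his tag at 25 nM final met compounds first, then biotinylated RON2 peptide at 25 nM; detection used donor plus acceptor beads, 10 µg/mL apiece, read by AlphaScreen after 30 min at room temperature.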
Pf growth 96h: P. falciparum growth inhibition at 96 hour, primary screen for plastid delayed-death inhibitors. 320,000 compounds, 6.9% hits. Potency, µM (doses to about 28.7 µM), for the others: at the top dose activity change, negative = inhibition, actives largely listed as inhibitors. P. falciparum luciferase reporter growth, 96 h
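Infected RBCs, 2% Hct / 0.05% parasitemia final; luciferase-reporter P. falciparum; cpd 96 h, 37 C, 5% CO2; luciferase detection reagent; luminescence.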
HCV inh: HCV inhibition; Huh7.5.1 HCVcc-Cre infection, luciferase reporter, 44 h; Potency, µM (titrated, usually from 41.8 µM), for inactives: at the highest dose activity change, negative = inhibition, actives largely listed as inhibitors; 340,000 compounds, 3.4% hits; AID 651820
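Compounds are dispensed onto cells plated 4 h earlier at 1,000 per well, with HCVcc-Cre virus (about 0.5 moi) added next. Following 44 h of culture, luminescent signal is measured for 15 sec after 15 min with substrate at room temperature.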
Pf growth 48h: P. falciparum growth inhibition at 48 hours (one generation); P. falciparum luciferase growth in erythrocytes, 48 h; Potency, µM (series often up to 28.7 µM), inactives show at the top dose activity change, negative = inhibition, usual class: inhibitors; 310,000 compounds, 5.9% hits
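Luminescence readout; reporter = integrated firefly luciferase in P. falciparum. RBC culture at 2% hematocrit, 0.1% parasitemia final, 37 C/5% CO2; decreased signal taken as growth inhibition.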
Active calls of the source: *; ? = inconclusive; . = not tested or not shown; [ ] = dose if it differs, or a comment. Only some compounds are listed: those with a hit (about 11% of all), similar ones and a draw of the others. The call rests on the fitted dose curve; in most records, active means well fitted curve in the direction sought with a large enough effect; inconclusive means small, poorly fitted or top-dose-only effect, or another doubt; inactive means no such curve, though single readings can be large; an effect the other way counts as inactive or inconclusive. Unless noted, on the % scale 0 is the no-effect control and ±100 the full control effect; potency means the concentration at half of the fitted maximal effect.

SMILES | AMA1 RON2 block | Pf growth 96h | HCV inh | Pf growth 48h
COc1ccccc1NC(=O)Cn1c([N+](=O)[O-])cnc1C | -4% | ? | 22% | 7%
COc1ccc(C(=O)Nc2ccccc2C(=O)NC(Cc2ccc(O)cc2)C(=O)NNC(=O)c2ccccc2Cl)cc1 (stereo not given) | 86% | 32% | ? | 5.2µM*
CC1(C(=O)Nc2cccc(NS(C)(=O)=O)c2)Cc2c(-c3cccc(C(N)=O)c3)ccnc2O1 (stereo not given) | 6% | . | . | .
Cc1cccc(C(=O)OCC(=O)c2c(N)n(CC(C)C)c(=O)n(C)c2=O)c1[N+](=O)[O-] | 3% | 12% | 14µM* | 3%
OCc1nc2ccccc2n1Cc1c(F)cccc1Cl | -7% | 2% | 2% | -2%
O=C1CCC(c2ccc3c(c2)CCC3)=NN1 | -2% | 21% | ? | 45%
Cc1ccc(Nc2nc3ccccc3[nH]2)nc1 | ? | ? | ? | 3.3µM*
CN1CCN(C(=O)c2ccc(Cl)cc2)CC1 | -9% | 2.6µM* | 15% | -3%
NC(=O)C(=O)NCCCN1CCOCC1 | -1% | ? | 5% | 20%
COc1ccc(CNS(=O)(=O)c2c(C(=O)N3CCCCCC3)c(C)n(C)c2C)cc1 | -3% | 3.3µM* | 26% | -15%
O=C(Nc1c2c(nn1-c1ccc(Cl)cc1)CS(=O)(=O)C2)C1CC1 | -4% | 6% | . | 20%
COC(=O)[C@@]12CCCCN1[C@H](c1ccc(-c3ccc(OC)cc3)c(OC)c1)[C@@H]1C(=O)N(C)C(=O)[C@@H]12 | 4% | 7.4µM* | ? | 9.3µM*
O=C(Nc1cccnc1)c1cc(Br)c(Br)s1 | -6% | 12µM* | 9% | ?
COc1ccccc1OCC(=O)NCCNC(=O)COc1ccccc1OC | 2% | 2.3µM* | -7% | ?
COc1ccc(-c2nc3ccccc3c(=O)n2CCOc2cc(C)ccc2C)cc1 | -10% | ? | -6% | ?
FC(F)(F)c1ccc(NCCc2ccccc2)nc1 | 6% | -25% | 9% | 26%
Cc1ccc(S(=O)(=O)N(C(=O)c2ccco2)c2cc3sc(=O)oc3c3ccccc23)cc1 | -4% | 12µM* | -2% | 10µM*
CCCC(=O)c1cn(CC(=O)OC)c2ccccc12 | 0% | 1µM* | 6% | 7%
COc1ccc(OC)c(-n2c(CN3CCC(C(N)=O)CC3)nc3ccccc3c2=O)c1 | 4% | 19%[5.75 µM] | 15% | 20%
CCc1cc2c(=O)c(-c3cnn(-c4ccccc4)c3)c(C)oc2c(CN2CCCCC2)c1O | -2% | 47% | ? | 15µM*
Cc1ccc(-c2nnc(SCC(=O)NCC3CCCO3)nc2-c2ccc(C)cc2)cc1 (stereo not given) | -17% | ? | -3% | 15µM*
Cc1cccc(C)c1N1CCN(C(c2cc3ccccc3o2)c2nnnn2C(C)(C)C)CC1 (stereo not given) | -13% | . | . | .
COc1ccc(/C=N/NC(=O)c2ccc(N)cc2)cc1Cn1cc([N+](=O)[O-])cn1 | -7% | 12µM* | ? | 7%
CCc1noc(C)c1C(=O)OCC(=O)Nc1cccc(C)c1 | 8% | 23% | -16% | ?
NC(=O)C1CCN(c2nc(-c3ccccc3Cl)cs2)CC1 | . | 6% | . | ?
SMILES | AMA1 RON2 block | Pf growth 96h | HCV inh | Pf growth 48h
CCOC(=O)c1cnc2ccc(C(=O)OC)cc2c1Nc1ccc2c(c1)OCCO2 | 1% | 10µM* | ? | ?
O=C(NCCCn1ccnc1)c1ccccc1Cl | -1% | 35% | 16% | -5%
CCn1cc(S(=O)(=O)N2CCN(c3ccc(Cl)cc3)CC2)cn1 | 14% | -14% | -9% | 50%
O=C(O)C1OC2OC3(CCCCC3)OC2C2OC3(CCCCC3)OC12 (stereo not given) | -1% | 1.5µM* | 35% | 13%
C[n+]1ccccc1/C=C/c1ccc(C#N)cc1 | -1% | ? | 17% | 15%
Cc1ccc(C)c(NC(=O)c2cc(-c3cc(C)c(C)cc3O)n[nH]2)c1 | 73% | ? | ? | 6.6µM*
COc1ccc(-c2nc(CS(=O)CC(=O)NCc3ccc4c(c3)OCO4)c(C)o2)cc1 (stereo not given) | 0% | 4.7µM* | 8% | .
Fc1ccc(-n2nnc(-c3ccnc4ccccc34)n2)cc1 | -10% | 307% | -1% | 332%
Cc1cc(C)cc(N(CCC(=O)Nc2nnc(C)s2)S(=O)(=O)c2ccc(Cl)cc2)c1 | 11% | ? | 6% | ?
CC(=O)Nc1ccc(NC(=O)CSc2ccc(-c3cccnc3)nn2)cc1 | -9% | ? | -2% | ?
Cc1ccc(S(=O)(=O)NC(=O)C2(C)CCN2C(=O)CCc2ccc(Cl)cc2Cl)nc1 (stereo not given) | 95% | . | . | .
CCCCNCC#CCOc1cc(C)ccc1C(C)C | 4% | 122% | -27% | ?
CCN(CC)C(=O)c1c2c(nc3ccccc13)-c1ccccc1CC2 | -11% | ? | ? | 7.4µM*
Nc1nc2c(Cl)cc(Cl)cc2s1 | 13% | 39% | 4% | 20%
Cc1ccc(C2(CCNC(C)c3cccs3)CCOC(C(C)C)C2)cc1 (stereo not given) | 1% | ? | ? | ?
Cc1ccccc1NC(=O)NCCCN1CCN(c2ccccc2)CC1 | -13% | 2.3µM* | 12% | .
N=c1n(CCN2CCCCC2)c2ccccc2n1CC(=O)c1cccc([N+](=O)[O-])c1 | -3% | ? | ? | 1.9µM*
S=C(Nc1ccc(Br)cc1Cl)Nn1cnnc1 | 67% | ? | -7% | 21%
O=C(NCC1CCCO1)c1ccc(C(=O)NCC2CCCO2)cc1 (stereo not given) | -3% | 0.47µM* | 17% | 43%
O=C(Nc1cc(C(F)(F)F)ccc1N1CCOCC1)C1=COCCO1 | -8% | ? | 11% | -2%
Cc1cc(C)nc(Nc2ccc(C(=O)O)cc2)n1 | -3% | 78% | -1% | .
O=C(Nc1ccc2ccccc2n1)Nc1cccs1 | -2% | 35% | 11% | 19%
CN(C)S(=O)(=O)c1cccc(NC(=O)c2cc(-c3cccs3)nn2-c2cccc(Cl)c2)c1 | 6% | 15µM* | ? | ?
CCS(=O)(=O)Nc1cccc(C(=C2CCCCC2)c2cnc[nH]2)c1 | -3% | ? | 8% | 12µM*
O=C(CSc1ncn[nH]1)Nc1ccccc1C(=O)O | 2% | 2.9µM* | 13% | 10%
COc1ccc(-c2cc(C(=O)Nc3ccc(C)c(N)c3)c3ccccc3n2)cc1 | -27% | -34% | 11µM* | ?
